Earlier results on 34 molecules are cited in PubChem BioAssay AID977608.

SMILES strings stand for the structures. Screen size: about 4,300 compounds; about 4,300 (100%) were called active. Cut-off not given; nearly all actives show IC50 up to about 1400 µM. The set was probably picked from earlier hits. The list shows a part of the results.

A short description of the data set: literature IC50 values for PDB complexes, PDB-derived complexes (AID 977608). The conditions noted are these: PDB protein-ligand complexes.

As for `O=C(Cc1ccccc1)Nc1nnc(CC=S)s1`, the half-inhibitory concentration (IC50) (protein: human glutaminase, PDB entry 3vp1) was 3.3 µM (active). Turning to `COc1cc(-c2ccc(NNc3ccc4c(S(O)(O)O)cc(S(O)(O)O)c(N)c4c3O)c(OC)c2)ccc1N=Nc1ccc2c(S(O)(O)O)cc(S(O)(O)O)c(N)c2c1O`, under “protein: Macrophage migration inhibitory factor, PDB entry 3u18”, the half-inhibitory concentration (IC50) is 0.81 µM (active). Take `O=c1cc([C@H]2CCN[C@@H](Cc3ccccc3)C2)o[nH]1`: the IC50 (protein: plasminogen kringle 1, PDB entry 4cik) is 0.37 µM (active). As for `C[C@@]1(c2cc(NC(=O)c3ccc(Cl)cn3)ccc2F)C[C@@H]2C[C@@H]2C(N)N1` (stereo not given in full), under “protein: BETA-SECRETASE 1, PDB entry 4bfd”, the IC50 is 0.096 µM (active). On to `CN(C)c1ccc2c(c1)CCN(c1cccc(-c3cc(Nc4ccc(C(=O)N5CCOCC5)cn4)c(=O)n(C)c3)c1CO)C2=O`, for which the IC50 (protein: Tyrosine-protein kinase BTK, PDB entry 4rfy) is 0.1 µM (active). For the molecule `C[C@@H](O[P+](O)(O)O)[C@H](NC(=O)[C@H](CO)NC(=O)[C@H](Cc1cncn1CCCCCCCCc1ccccc1)NC(=O)CCNC(=O)c1ccc(CO)cc1)C(N)=O`, under “protein: Serine/threonine-protein kinase PLK1, PDB entry 4whh”, the IC50 was 0.04 µM (active). Turning to `C[C@H](O[P+](O)(O)O)[C@H](NC(=O)[C@H](CO)NC(=O)[C@H](Cc1cncn1CCCCCCCCc1ccccc1)NC(=O)CCCNC(=O)c1ccccc1)C(N)=O`, the IC50 (protein: Serine/threonine-protein kinase PLK1, PDB entry 4whl) is 0.4 µM (active). `CC(=O)N[C@@H](Cc1cncn1CCCCCCCCc1ccccc1)C(=O)N[C@@H](CO)C(=O)N[C@H](C(N)=O)[C@@H](C)O[P+](O)(O)O`: the IC50 (protein: Serine/threonine-protein kinase PLK1, PDB entry 4rcp) is 4.42 µM (active). As for `O=C(C/C=C1\C=C(C(=O)c2ccc(F)cc2)C=N1)C[C@@H](O)C(=O)O`, for the setting “protein: DNA nucleotidylexotransferase, Tdt core, PDB entry 4iqu”, the half-maximal inhibitory concentration (IC50) is 0.58 µM (active). `O=C(NO)c1coc(-c2ccccc2C(F)(F)F)n1`: the IC50 (protein: METHIONINE AMINOPEPTIDASE, PDB entry 4a6v) is 1.9 µM (active). For `CN1CCN(c2ccc(N=C3CC(=O)N(c4ccc(Cl)cc4)N=C3c3ncn[nH]3)cc2)CC1`, the 50% inhibitory concentration (IC50) (protein: MEMBRANE PRIMARY AMINE OXIDASE, PDB entry 4bty) was 0.02 µM (active). `COC1=CC2=C(C(=O)C1)C(=O)O[C@H](C)CCCC(=O)[C@@H](O)[C@@H](O)C/C=C/2`: the IC50 (protein: Mitogen-activated protein kinase 1, PDB entry 2E14) was 0.08 µM (active). Consider `COC1=CC2=C(C(=O)C1)C(=O)O[C@@H](C)CCCC(=O)[C@@H](O)[C@@H](O)C/C=C/2`, for which, where the note is “protein: Mitogen-activated protein kinase 1, PDB entry 3w55”, the half-maximal inhibitory concentration (IC50) was 0.08 µM (active).

As to `NC(=O)c1cccc(N)c1`, for the setting “protein: Tankyrase-2 TNKS2, PDB entry 4pml”, the IC50 is 30 µM (active).

In the case of `CCOc1ccc2cc(-c3nn(C(C)(C)C)c(N)c3C(N)=O)cnc2c1`, under “protein: Calmodulin-domain protein kinase 1 CDPK1, PDB entry 4ona”, the IC50 is 0.007 µM (active).

As to `O=C(Nc1ccccc1)Nc1ccc(CCNc2ncnc3oc(-c4ccc(OCCN5CCC(O)CC5)cc4)cc23)cc1`, for the setting “protein: Aurora kinase A (T288D mutation), PDB entry 4jbp”, the 50% inhibitory concentration (IC50) is 0.041 µM (active). As for `CN(C)CCOc1ccc(-c2cc3c(NCCc4ccc(NC(=O)Nc5ccccc5)cc4)ncnc3o2)cc1`, the 50% inhibitory concentration (IC50) (protein: Aurora kinase A (T288D mutation), PDB entry 4jbo) is 0.024 µM (active). In the case of `CC(C)(O/N=C(\C(=O)N[C@H](C=O)[C@@H](CNC(=O)NCc1cc(=O)c(O)cn1O)NS(O)(O)O)c1csc(N)n1)C(=O)O`, the IC50 (protein: Penicillin-binding protein 3, PDB entry 4l0l) is 0.054 µM (active). For the molecule `CCN1CCN(c2nc(O)c(Cc3ccc(Cl)c(Cl)c3)s2)CC1`, the 50% inhibitory concentration (IC50) (protein: Ectonucleotide pyrophosphatase/phosphodiesterase family member 2, PDB entry 3waw) is 0.58 µM (active). As for `CN1CCN(c2nc(O)c(Cc3ccc(Cl)c(Cl)c3)s2)CC1`, the concentration for half-maximal inhibition (IC50) (protein: Ectonucleotide pyrophosphatase/phosphodiesterase family member 2, PDB entry 3wav) is 0.18 µM (active). With `c1ccc2c(c1)[nH]c1cncnc12`, under “protein: DUAL SPECIFICITY PROTEIN KINASE TTK, PDB entry 4bi0”, the IC50 is 58.6 µM (active). On to `Cc1cccc(Cc2nn(C(C)(C)C)c3ncnc(N)c23)c1`, for which, for the setting “protein: Proto-oncogene tyrosine-protein kinase Src, PDB entry 4lgg”, the IC50 was 0.003 µM (active). With `O=CN1CCN(c2nc(-c3ccccc3)ns2)CC1`, the IC50 (protein: Fatty-acid amide hydrolase 1, PDB entry 4hbp) was 0.0038 µM (active). On to `N=CCNC(=O)[C@@H]1C[C@@H](S(=O)(=O)c2ccccc2)C[C@H]1C(=O)N1CCOCC1`, for which, for the setting “protein: CATHEPSIN S, PDB entry 4bsq”, the half-inhibitory concentration (IC50) is 0.0007 µM (active). Consider `C=C1CC[C@@H](O[C@H]2C[C@@](O)([C@H](C)NC(=O)c3[nH]c(C)c(Cl)c3Cl)[C@H](O)[C@@H](C)O2)[C@@H]2C=C[C@H](C)[C@H](/C(O)=C3/C(=O)[C@H](C(C)C)N([C@@H]4O[C@@H](C)[C@@H](OC(N)=O)[C@@H](OC(C)=O)[C@H]4OC)C3=O)[C@@H]12`, for which the IC50 (protein: DNA GYRASE SUBUNIT B GyrB24, PDB entry 4urm) is 0.009 µM (active) and the concentration for half-maximal inhibition (IC50) (protein: DNA TOPOISOMERASE IV, B SUBUNIT ParE43, PDB entry 4url) was 0.5 µM (active).

Regarding `C/C=C\NC(=O)Nc1nc2cc(-c3cccnc3)c(=O)n(CCC(C)C)c2s1`, the half-maximal inhibitory concentration (IC50) (protein: Topoisomerase IV subunit B, PDB entry 4mot) is 0.05 µM (active).

`COc1cc(-c2n[nH]c3ccc(C[C@@H](C#N)C(=O)NC(C)(C)CO)cc23)cc(OC)c1OC`: the IC50 (protein: Ribosomal protein S6 kinase alpha-3 (T493M muation), PDB entry 4jg8) was 0.0025 µM (active).

Consider `O=C1N=Nc2nnc(-c3c(-c4ccccc4)nn4ccccc34)cc21`, for which the concentration for half-maximal inhibition (IC50) (protein: Insulin receptor (K1278N mutation), PDB entry 4ibm) is 1.8 µM (active). Regarding `Cc1ccccc1S(=O)(=O)N(CCN(Cc1cncn1C)c1ccc(C=N)cc1)CC1CCN(C(=O)OC(C)(C)C)CC1`, under “protein: CaaX farnesyltransferase alpha subunit Ram2, PDB entry 4lnb”, the 50% inhibitory concentration (IC50) is 0.275 µM (active). `COc1ccccc1-c1noc2nc(C)[nH]c(=O)c12`: the half-maximal inhibitory concentration (IC50) (protein: Class III chitinase ChiA1, PDB entry 4tx6) is 2.6 µM (active).

As to `CC[C@H](C)[C@H](NC(=O)[C@@H](c1cc(Cl)cc(Cl)c1)N(C)C)C(=O)NCc1ccnc(C=N)n1`, the half-inhibitory concentration (IC50) (protein: Protease AVP8, PDB entry 4pis) was 0.06 µM (active).

Take `COc1ccc([C@]2(C)CCSC(N)N2)cc1` (stereo not given in full): the IC50 (protein: BETA-SECRETASE 1, PDB entry 4bek) is 41.2 µM (active). Regarding `O[P+](O)(O)C(Nc1ncnc2sc(-c3ccc(C4C=C4)cc3)cc12)[P+](O)(O)O`, under “protein: Farnesyl pyrophosphate synthase, human FPPS, PDB entry 4l2x”, the IC50 was 0.039 µM (active). On to `Cc1ccc(-c2cc3c(NC([P+](O)(O)O)[P+](O)(O)O)ncnc3s2)cc1`, for which the IC50 (protein: Farnesyl pyrophosphate synthase, human FPPS, PDB entry 4jvj) is 0.022 µM (active).

The term IC50 denotes the point on the concentration scale where inhibition reaches its midpoint.
